# Assay results taken from the OligoGym collection.
# Molecular target: HSF2
# Experiment: pooled miR-30 sensor sort-seq; sequence = guide strand
# Settings: shRNA
# Also: reference of the scale not given here.
row,Sequence,sensor-assay potency score (higher = more potent)
1,TAACTTGTTGCTGTTGTGCATG,-0.847
2,TAAACTGGACAATCTTTCGAAT,-0.594
3,TAAAACTAGTCCAACTAACTGG,-0.42
4,TATGCAGCTGAGTAACACCTGA,-0.731
5,TTTCTTGCTTTACAATTCCAGA,-1.24
6,TTAGTTTCTGGAATAACTGGGA,-0.0464
7,TACATCTGCGTAACTATGCAGC,-0.31
8,TTCATTGTCATCTTCAACGATG,-0.744
9,TTTGAAGATGAAACCTTCCTTT,0.173
10,TAAACCTTCAGTCCTACTGTGT,-0.618
11,TTCCTGTTTTATCTGAACCTTC,-0.752
12,TTGAACATGAATAAACGTCTTT,0.178

# Molecular target: HSP90AA1
# Experiment: as above
# Settings: shRNA
row,Sequence,sensor-assay potency score (higher = more potent)
1,TTGATCGATGTACTTTTCCTTA,-0.594
2,TTGCTTTGTTGCAACATCTCAC,0.536
3,TTGAGTTGTCTCTTAGGGCTTG,0.45
4,TTTTTGACCAAATTCTTCCTGA,0.315
5,TTTCTCTTCTTCATCCTCTGGA,0.444
6,TTCTCCTTCATTCTGGTGCAGT,-0.91
7,TACAACTTTAAGCAGAATGTGA,-0.45
8,TACAATTTGATGTTGTTCTTTT,-0.348
9,TTGATCATCCTGTAGATCCTGT,0.84
10,TCGGTTTGACACAACCACCTTT,-0.307
11,TTTGTTGCAACATCTCACGGGA,0.467
12,TTATCCATGATGAAAACTCTGC,-0.426

# Molecular target: HSP90B1
# Experiment: as above
# Settings: shRNA
row,Sequence,sensor-assay potency score (higher = more potent)
1,TTTATCATCAGCAATCTTCTTG,0.391
2,TATCATTGTATTTATCATCAGC,-0.644
3,TTGCTGAAGAGTCTCGCGGGAA,-0.855
4,TTTGAAGTGACAATAACCTTAT,-0.631
5,TTTTACATCAAGAATAGTCAGT,0.0481
6,TTCATCGTCAGCTCTGACCGAC,0.128
7,TTTGTGATGCATTTAATCCATC,-1.31
8,TTTTTAACCAACTCTTCTCTGG,-0.121
9,TTAAAAACTCGCTTGTCCCAGA,0.327
10,TTTTGAAGTGACAATAACCTTA,0.45
11,TTTCATCGAACTTCACTCCTTC,0.873
12,TTCTTGATCATGTCCAGCGTTT,-0.303

# Molecular target: HSPA1A
# Experiment: as above
# Settings: shRNA
row,Sequence,sensor-assay potency score (higher = more potent)
1,TTGACACTTGTCCAGCACCTTC,-1.05
2,AAATTGAGAACTGACAAACAGA,-0.814
3,ATCTCTGCATGTAGAAACCGGA,-0.989
